KCNQ2 pot: KCNQ2 (rat) channel potentiation; O88943; CHO-K1 KCNQ2, FluxOR thallium flux fluorescence; stronger effect = higher value; B-score at 10 µM; 310,000 compounds, 0.54% hits; AID 2239;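 active = fluorescence ratio B-score at least 3 SD of library B-scores, with initial fluorescence B-score within 3 of them, cut at about 5.3 in these data; same plate scores as AID 2156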;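 also: B-score of peak minus minimum over baseline fluorescence ratio after K+ and Tl+ stimulus; positive B-score means potentiation of KCNQ2 with more thallium influx and brighter signal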
KCNQ2 inh: blocks the rat KCNQ2 potassium channel | O88943 | CHO-K1 KCNQ2, FluxOR thallium flux, 20 min; stronger effect = lower value | B-score at 10 µM | 310,000 compounds, 1.1% hits;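 active = fluorescence ratio B-score at most minus 3 library SDs, with starting brightness B-score within 2 library SDs, cut at about -5.5 in these data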
Kir21 conf inh: confirmation of mouse Kir2.1 potassium channel inhibitors. shares compounds with KCNQ2 pot. Tl flux remaining, % of negative control (stronger effect = lower value), % at 10 µM. Kir2.1-expressing cells, FluxOR thallium flux fluorescence; stronger effect = lower value. 2,300 compounds, 41% hits;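 active = Primary-screen hit whose thallium flux fell at least 3 control SD below untreated wells in both duplicates, with normal baseline fluorescence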
Target sequence (P35561 whole entry, looked up): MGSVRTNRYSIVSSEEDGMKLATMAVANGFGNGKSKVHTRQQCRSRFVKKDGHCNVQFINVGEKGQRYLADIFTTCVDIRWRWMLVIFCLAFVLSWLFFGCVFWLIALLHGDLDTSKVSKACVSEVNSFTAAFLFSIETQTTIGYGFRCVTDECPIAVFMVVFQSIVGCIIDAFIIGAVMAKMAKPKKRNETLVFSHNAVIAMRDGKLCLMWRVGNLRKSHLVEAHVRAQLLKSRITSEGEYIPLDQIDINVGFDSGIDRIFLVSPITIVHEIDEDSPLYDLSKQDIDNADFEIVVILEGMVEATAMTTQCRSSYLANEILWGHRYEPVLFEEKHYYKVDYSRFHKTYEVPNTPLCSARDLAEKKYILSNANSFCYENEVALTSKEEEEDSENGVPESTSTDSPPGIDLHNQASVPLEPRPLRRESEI
HEK293 Tl flux: parental HEK293 activity in Kir2.1 inhibitor counter-screen; shares compounds with KCNQ2 pot; parental HEK293 cells, FluxOR thallium flux fluorescence; 0% = unstimulated blank wells; FluxOR signal as % of negative control (100 = no effect), % at 10 µM; 2,300 compounds, 19% hits; AID 2105;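 active = dye signal at least 3 control SD above or below untreated wells in both duplicates, raw fluorescence within 3, either direction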;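 also: percent is based on the flux ratio of peak minus minimum fluorescence over baseline F0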
CHO-K1 ctr: parental CHO-K1 activity in KCNQ2 potentiator counter-screen | shares compounds with KCNQ2 pot | parental CHO-K1 cells, FluxOR thallium flux fluorescence; zero = vehicle mean+3SD, 100% = vehicle-minus-blank window | activity increase over 3SD of controls, % at 10 µM | 1,200 compounds, 43% hits;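 active = signal rise of at least 3 SD above the untreated control mean, in both duplicate wells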;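 also: counter screen of KCNQ2 potentiator hits so any rise reflects channel-independent effects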
KCNQ1 pot spec: selectivity of KCNQ2 potentiators: effect on human KCNQ1; shares compounds with KCNQ2 pot; CHO KCNQ1 stable, FluxOR thallium flux fluorescence; beyond 3SD, as % of vehicle-control signal; activation over 3SD threshold, % at 10 µM; 1,200 compounds, 28% hits; AID 2283;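 active = fluorescence ratio rise of at least 3 SD of vehicle wells above their mean, in both replicate wells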
KCNQ2 pot confirm: confirmation of rat KCNQ2 potassium channel potentiators | shares compounds with KCNQ2 pot | CHO-KCNQ2 cells, FluxOR thallium flux fluorescence | potentiation, less the hit threshold, % at 10 µM | 1,200 compounds, 68% hits;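 active = fluorescence ratio rising 3 SD or more over the vehicle control mean in both replicates, plus primary screen hit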;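 also: peak minus minimum thallium fluorescence divided by baseline after K/Tl stimulus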
Kir2-1 sel: tests whether KCNQ2 potentiators also affect mouse Kir2.1; activity over 3SD threshold, % at 10 µM; HEK293 Kir2.1, FluxOR thallium flux fluorescence; shares compounds with KCNQ2 pot; 1,200 compounds, 2% hits;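 active = fluorescence ratio rise of at least 3 SD above the vehicle-control mean, seen in both replicates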
KCNQ2 W236L MoA: KCNQ2 potentiators acting on retigabine-insensitive rat KCNQ2 W236L mutant; shares compounds with KCNQ2 pot; CHO KCNQ2-W236L, automated patch clamp current; 940 compounds, 10% hits; current increase over 3SD of negative controls (%), stronger effect = higher value, % at 25 µM;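 active = current increase at least 3 SD of the untreated controls above them in both duplicate recordings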
Large screens that a line does not name were inactive (follow-up assays come after a bar, where shown). In the library only some 1.6% were active in any assay of this set; here they are far more common.

COc1ccc(CS(=O)(=O)CC2(O)CCN(C(=O)c3cccc(C(F)(F)F)c3)CC2)cc1	none (no result: KCNQ2 pot)
CC(C)(C)c1ccc(C(=O)NCC(=O)N2CCCCCC2)cc1	none
Cc1ccccc1N1CCN(C2CCCN(C(=O)c3snnc3C)C2)CC1 (stereo not given)	none (no result: KCNQ2 pot)
CCOC(=O)CSC1=C(C#N)C(c2ccc(F)cc2)C(C(C)=O)=C(C)N1 (stereo not given)	KCNQ2 pot 8.1 | Kir21 conf inh inactive | HEK293 Tl flux inactive | CHO-K1 ctr 14 | KCNQ1 pot spec inactive | KCNQ2 pot confirm 4.6 | Kir2-1 sel inactive | KCNQ2 W236L MoA inactive
CSc1nc(C(C)C)ccc1CNC(=O)CC(C)c1ccccc1 (stereo not given)	KCNQ2 pot 30 | Kir21 conf inh inactive | HEK293 Tl flux inactive | CHO-K1 ctr inactive | KCNQ1 pot spec 35 | KCNQ2 pot confirm 112 | Kir2-1 sel inactive | KCNQ2 W236L MoA inactive
Cc1cc(NC(=O)CSCC(=O)OC(C)C(=O)c2cc(C)c(C)cc2C)no1 (stereo not given)	none (no result: KCNQ2 pot) | Kir21 conf inh 68% | HEK293 Tl flux inactive
CN1CCN(C(=O)c2cc(C(C)(C)C)cc(C(C)(C)C)c2)CC1	none (no result: KCNQ2 pot)
Cc1ccc(-n2ncc(C(=O)Nc3cc(Cl)ccc3Cl)c2C2CCNCC2)cc1	none (no result: KCNQ2 pot)
CN1CCN(c2nnc(-c3ccccc3)c(-c3ccccc3)n2)CC1	none
CC1CCN(C(=O)N2c3ccccc3Sc3ccccc32)CC1	none (no result: KCNQ2 pot)
CC(=O)N(CCP(=O)(c1ccccc1)c1ccccc1)Cc1ccco1	none (no result: KCNQ2 pot)
Cc1ccc(Nc2cc(C)nn2-c2nc(C)cc(=O)[nH]2)cc1	KCNQ2 pot 17 | Kir21 conf inh inactive | HEK293 Tl flux 269% | CHO-K1 ctr 60 | KCNQ1 pot spec 45 | KCNQ2 pot confirm 42 | Kir2-1 sel inactive | KCNQ2 W236L MoA inactive
COC(=O)c1ccccc1NC(=O)COC(=O)C1CCCCC1	none (no result: KCNQ2 pot)
Cc1ccc(C(=O)Sc2cccccc2=O)cc1	KCNQ2 pot 11 | CHO-K1 ctr inactive | KCNQ1 pot spec inactive | KCNQ2 pot confirm 85 | Kir2-1 sel inactive | KCNQ2 W236L MoA inactive
O=C(NC(=Nc1nc2ccccc2o1)NC(=O)c1ccccc1)c1ccccc1	none (no result: KCNQ2 pot)
COc1ccccc1C(=O)NCCC(=O)NCC(c1ccccc1)N(C)C (stereo not given)	none
CCOc1cc(CNCc2ccccn2)cc(Cl)c1OCC	none (no result: KCNQ2 pot)
CCNC(=S)N/N=C1\C(=O)c2cccc3cccc1c23	none
COc1ccc(CCNS(=O)(=O)c2ccc([N+](=O)[O-])cc2)cc1OC	none (no result: KCNQ2 pot)
COc1ccc(CCNC(=O)Cc2ccc([N+](=O)[O-])cc2)cc1OC	none (no result: KCNQ2 pot)
O=C(NC(=S)Nc1nc(-c2ccc([N+](=O)[O-])cc2)cs1)c1ccco1	KCNQ2 pot 10.3 | Kir21 conf inh inactive | HEK293 Tl flux 168.0% | CHO-K1 ctr inactive | KCNQ1 pot spec 43.6 | KCNQ2 pot confirm inactive | Kir2-1 sel inactive
CCCCOc1ccc(CSC(=N)N)cc1Cl	none (no result: KCNQ2 pot) | Kir21 conf inh 28% | HEK293 Tl flux inactive
CC(C)c1nnc(NC(=O)c2nc(S(=O)(=O)Cc3ccc(F)cc3)ncc2Cl)s1	KCNQ2 pot 11 | Kir21 conf inh inactive | HEK293 Tl flux inactive | CHO-K1 ctr inactive | KCNQ1 pot spec inactive | KCNQ2 pot confirm 58 | Kir2-1 sel inactive | KCNQ2 W236L MoA 28%
Cc1ccc(SCC(=O)Nc2nnc(-c3ccco3)o2)cc1	KCNQ2 pot 5.6 | CHO-K1 ctr inactive | KCNQ1 pot spec inactive | KCNQ2 pot confirm inactive | Kir2-1 sel inactive
C/C(=N\O)C(=O)C(CN1CCCCC1)CN1CCCCC1	KCNQ2 pot 6.04 | Kir21 conf inh inactive | HEK293 Tl flux inactive | CHO-K1 ctr inactive | KCNQ1 pot spec 35.4 | KCNQ2 pot confirm inactive | Kir2-1 sel inactive
CCSc1nnc(NC(=O)c2nc(S(=O)(=O)Cc3ccc(F)cc3)ncc2Cl)s1	KCNQ2 pot 10 | CHO-K1 ctr inactive | KCNQ1 pot spec inactive | KCNQ2 pot confirm 49 | Kir2-1 sel inactive | KCNQ2 W236L MoA 11%
CSc1ccc(CN2CCN(C(C)C)C(CCO)C2)cc1 (stereo not given)	none (no result: KCNQ2 pot)
COc1ccccc1CCNC(=O)C(=O)NCC1OCCN1S(=O)(=O)c1cc(F)ccc1F (stereo not given)	none
O=C(COc1ccccc1)Nc1ccccc1N1CCCCC1	none (no result: KCNQ2 pot)
